# PubChem BioAssay (EPA / NIEHS)
# Records with an inconclusive call do not appear. Active and inactive are the calls of the source. The calls were made as follows, unless noted: active = hit-call score of the fitted dose curve at least 0.9, where 1 is the maximum; inactive = score below 0.9.
# Legend:
# [1] = molecular target: CCAAT/enhancer-binding protein beta (Homo sapiens) (UniProt P17676); assay: ATG_C_EBP_CIS: Attagene CIS-FACTORIAL HepG2 Assay for human CCAAT/Enhancer Binding Protein (C/EBP) beta (AID 2282927); conditions: HepG2 Attagene cis-factorial transcription factor reporter; actives raise or lower the signal
# Sequence of CCAAT/enhancer-binding protein beta (Homo sapiens) (P17676 whole entry, looked up): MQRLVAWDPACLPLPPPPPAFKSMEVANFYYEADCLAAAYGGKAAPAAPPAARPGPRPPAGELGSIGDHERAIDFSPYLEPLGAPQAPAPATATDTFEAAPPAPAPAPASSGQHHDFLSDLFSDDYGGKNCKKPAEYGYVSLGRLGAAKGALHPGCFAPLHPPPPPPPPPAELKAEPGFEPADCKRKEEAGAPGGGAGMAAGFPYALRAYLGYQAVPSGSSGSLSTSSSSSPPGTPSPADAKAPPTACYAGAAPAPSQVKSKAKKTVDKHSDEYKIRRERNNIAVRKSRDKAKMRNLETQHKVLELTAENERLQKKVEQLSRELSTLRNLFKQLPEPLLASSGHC
# Outline: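 Transiently transfected HepG2 (MRTU library, endogenous TF-driven promoters); 24 h dosing; total RNA → oligo(dT) RT → PCR → 6-FAM primer extension → HpaI digest → CE; fit bidirectionally vs DMSO.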
# [2] = molecular target: Hepatocyte nuclear factor 6 (Homo sapiens) (UniProt Q9UBC0); assay: ATG_HNF6_CIS: Attagene CIS-FACTORIAL HepG2 Assay for human Hepatocyte Nuclear Factor 6 (HNF6) (AID 2282952); conditions: HepG2 Attagene cis-factorial HNF6 reporter transcription; actives raise or lower the signal
# Outline: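 Twenty-four-hour chemical treatment of reporter-transfected HepG2 cells precedes RNA isolation, DNase-treated reverse transcription and PCR of reporter sequences. Labelled fragments are sized by capillary electrophoresis and fitted bidirectionally versus DMSO.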
# [3] = molecular target: Heat shock factor protein 1 (Homo sapiens) (UniProt Q00613); assay: ATG_HSE_CIS: Attagene CIS-FACTORIAL HepG2 Assay for human Heat Shock Transcription Factor 1 (HSE) (AID 2282953); conditions: HepG2 HSE cis-reporter, Attagene RNA transcription; actives raise or lower the signal
# Sequence of Heat shock factor protein 1 (Homo sapiens) (Q00613 whole entry, looked up, the tested form may be a part): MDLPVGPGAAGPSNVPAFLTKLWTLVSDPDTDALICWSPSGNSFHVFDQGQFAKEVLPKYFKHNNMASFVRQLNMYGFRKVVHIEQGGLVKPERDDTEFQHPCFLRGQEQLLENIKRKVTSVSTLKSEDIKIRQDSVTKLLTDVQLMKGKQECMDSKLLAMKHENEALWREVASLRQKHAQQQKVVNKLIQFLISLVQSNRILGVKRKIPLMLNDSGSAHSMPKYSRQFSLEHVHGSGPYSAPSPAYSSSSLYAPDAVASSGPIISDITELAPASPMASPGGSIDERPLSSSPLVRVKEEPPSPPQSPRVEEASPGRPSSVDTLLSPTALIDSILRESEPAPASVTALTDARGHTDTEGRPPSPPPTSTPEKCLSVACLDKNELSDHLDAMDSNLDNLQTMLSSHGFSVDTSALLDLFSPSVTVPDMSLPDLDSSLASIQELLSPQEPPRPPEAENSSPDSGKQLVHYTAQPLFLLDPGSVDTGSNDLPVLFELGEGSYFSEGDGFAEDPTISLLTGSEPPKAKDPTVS
# Outline: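 Read-out: fluorescence of reporter-specific RT-PCR fragments separated by capillary electrophoresis. HepG2 carrying transfected cis-element reporter units; 24 h dosing; activity fitted in both directions relative to DMSO baseline.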
# [4] = ATG_PXRE_CIS: Attagene CIS-FACTORIAL HepG2 Assay for human Pregnane X Receptor Element (PXRE) (AID 2282957); conditions: HepG2 Attagene CIS-FACTORIAL PXRE reporter, mRNA; actives raise or lower the signal
# Outline: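 Bidirectional activity, baselined to DMSO, derived from reporter mRNA fluorescence (RT-PCR plus capillary electrophoresis) in HepG2 cells bearing cis-promoter reporter units, 24 h exposure.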
# [5] = ATG_Sox_CIS: Attagene CIS-FACTORIAL HepG2 Assay for human SRY-box transcription factor (SOX) (AID 2282960); conditions: HepG2 Attagene cis-factorial SOX reporter, mRNA; actives raise or lower the signal
# Outline: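 HepG2 cells transiently transfected with multiple cis-regulated reporter units, then dosed for 24 h. Reporter mRNA quantified by RT-PCR, fluorescent labelling, HpaI digestion and capillary electrophoresis; bidirectional fit versus DMSO.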
# [6] = molecular target: Transcription factor Sp1 (Homo sapiens) (UniProt P08047); assay: ATG_Sp1_CIS: Attagene CIS-FACTORIAL HepG2 Assay for human Specificity Protein 1 (Sp1) (AID 2282961); conditions: HepG2 Sp1 cis-reporter transcription, actives raise or lower the signal
# Sequence of Transcription factor Sp1 (Homo sapiens) (P08047 whole entry, looked up): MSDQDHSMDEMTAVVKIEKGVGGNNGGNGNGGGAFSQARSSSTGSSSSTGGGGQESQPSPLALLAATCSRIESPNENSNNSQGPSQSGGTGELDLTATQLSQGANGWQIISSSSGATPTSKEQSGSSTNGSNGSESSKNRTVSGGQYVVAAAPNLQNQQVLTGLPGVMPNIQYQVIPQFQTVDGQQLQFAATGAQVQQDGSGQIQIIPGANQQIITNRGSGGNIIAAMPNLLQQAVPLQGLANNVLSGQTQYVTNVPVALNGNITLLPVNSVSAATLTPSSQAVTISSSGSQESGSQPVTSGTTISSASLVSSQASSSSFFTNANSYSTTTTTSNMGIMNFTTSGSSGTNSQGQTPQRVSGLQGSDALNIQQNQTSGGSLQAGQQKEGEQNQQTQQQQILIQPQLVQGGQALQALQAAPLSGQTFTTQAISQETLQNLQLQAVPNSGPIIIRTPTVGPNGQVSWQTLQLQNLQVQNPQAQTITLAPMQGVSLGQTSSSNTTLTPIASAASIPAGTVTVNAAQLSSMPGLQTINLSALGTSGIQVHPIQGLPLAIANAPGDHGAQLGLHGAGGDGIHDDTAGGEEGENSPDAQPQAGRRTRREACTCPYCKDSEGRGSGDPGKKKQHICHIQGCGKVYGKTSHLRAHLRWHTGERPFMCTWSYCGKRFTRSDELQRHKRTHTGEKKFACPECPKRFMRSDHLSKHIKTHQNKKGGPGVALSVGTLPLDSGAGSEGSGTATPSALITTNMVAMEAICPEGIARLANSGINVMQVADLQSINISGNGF
# Outline: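 HepG2 cells transiently transfected with multiplexed cis-regulated reporter constructs, chemical exposure 24 h. Reporter mRNA quantified by RT-PCR with capillary electrophoresis; bidirectional fit relative to DMSO.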
# [7] = ATG_TAL_CIS: Attagene CIS-FACTORIAL HepG2 Assay for human TAL Basal Promoter (AID 2282966); conditions: HepG2 Attagene cis-factorial TAL promoter reporter; actives raise or lower the signal;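 also: background control endpoint measuring basal TAL promoter reporter mRNA not a specific factor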
# Outline: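 Human hepatoma HepG2 cells, transfected with promoter-regulated reporter units, were treated 24 h. Reporter transcript levels, measured through RT-PCR and capillary electrophoresis, were fitted for gain or loss relative to DMSO.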
# [8] = molecular target: X-box-binding protein 1 (Homo sapiens) (UniProt P17861); assay: ATG_Xbp1_CIS: Attagene CIS-FACTORIAL HepG2 Assay for human X-box Binding Protein 1 (XBP1) (AID 2282972); conditions: HepG2 XBP1 cis-element reporter, Attagene multiplex; actives raise or lower the signal
# Sequence of X-box-binding protein 1 (Homo sapiens) (P17861 whole entry, looked up, the tested form may be a part): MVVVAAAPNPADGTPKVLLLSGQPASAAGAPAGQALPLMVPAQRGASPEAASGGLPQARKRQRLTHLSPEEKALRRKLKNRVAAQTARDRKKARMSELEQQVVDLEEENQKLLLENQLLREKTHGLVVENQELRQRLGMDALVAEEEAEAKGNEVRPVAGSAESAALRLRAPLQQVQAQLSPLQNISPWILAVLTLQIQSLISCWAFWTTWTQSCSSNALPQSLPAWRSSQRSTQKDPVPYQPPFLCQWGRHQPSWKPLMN
# Outline: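 Read-out: fluorescent reporter mRNA fragments resolved by capillary electrophoresis after RT-PCR. Human HepG2 liver cells carried transfected cis-promoter reporter units and were exposed to chemicals for 24 hours. Gain or loss of signal fitted relative to DMSO baseline.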
# [9] = ATG_M_06_TRANS: Attagene TRANS-FACTORIAL HepG2 Assay for M06 Transcription Factor (Internal Marker) (AID 2282983; active = hit-call score of the fitted dose curve at least 0.9, where 1 is the maximum); conditions: HepG2 Attagene TRANS M06 internal marker reporter
# Outline: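 Multi-reporter-transfected HepG2, 24 h treatment; reporter transcripts quantified via RT-PCR, primer-extension labelling and CE. DMSO-normalized gain-of-signal fit.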
# [10] = ATG_NFI_CIS: Attagene CIS-FACTORIAL HepG2 Assay for human Nuclear Factor I (NFI) (AID 2282989); conditions: HepG2 cis-regulatory reporter, NFI response element transcription; actives raise or lower the signal
# Outline: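 Read-out: reporter mRNA via RT-PCR plus capillary electrophoresis with fluorescence detection. Transiently transfected HepG2 (endogenous TF activity on cis promoters), 24 h compound exposure; gain or loss of signal fitted against DMSO.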
# [11] = molecular target: Myc proto-oncogene protein (Homo sapiens) (UniProt P01106); assay: ATG_Myc_CIS: Attagene CIS-FACTORIAL HepG2 Assay for human Myelocytomatosis (Myc) Proto-Oncogene Transcription Factor (AID 2282990); conditions: HepG2, Attagene cis-reporter transcription factor activity; actives raise or lower the signal
# Sequence of Myc proto-oncogene protein (Homo sapiens) (P01106 whole entry, looked up, the tested form may be a part): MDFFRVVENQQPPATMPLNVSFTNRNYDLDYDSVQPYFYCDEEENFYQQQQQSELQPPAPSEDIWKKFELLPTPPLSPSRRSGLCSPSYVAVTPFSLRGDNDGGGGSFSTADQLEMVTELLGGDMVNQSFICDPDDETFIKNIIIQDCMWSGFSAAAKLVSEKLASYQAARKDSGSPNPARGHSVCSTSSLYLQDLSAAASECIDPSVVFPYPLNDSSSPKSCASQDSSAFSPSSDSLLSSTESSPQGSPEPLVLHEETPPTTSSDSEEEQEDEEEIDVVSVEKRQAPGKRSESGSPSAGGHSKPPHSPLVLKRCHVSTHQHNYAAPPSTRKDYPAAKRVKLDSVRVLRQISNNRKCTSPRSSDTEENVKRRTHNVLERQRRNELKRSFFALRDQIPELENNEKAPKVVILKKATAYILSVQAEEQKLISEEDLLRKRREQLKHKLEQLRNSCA
# Outline: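 Read-out: fluorescent reporter mRNA fragments resolved by capillary electrophoresis after RT-PCR. Human HepG2 liver cells carried transfected cis-element reporter units and were dosed for 24 h. Gain or loss of signal fitted relative to DMSO baseline.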
# [12] = ATG_NRF2_ARE_CIS: Attagene CIS-FACTORIAL HepG2 Assay for human Nuclear Factor Erythroid 2 Related Factor 2 (NFR2) response to Antioxidant Response Elements (ARE) (AID 2282992); conditions: HepG2 Attagene ARE/NRF2 reporter, transcription factor activity; actives raise or lower the signal;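 as to AC50: reporter mRNA level measured by RT-PCR and capillary electrophoresis fluorescence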
# Outline: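 Readout: reporter mRNA quantified by RT-PCR plus FAM-labelled primer extension, HpaI digestion and capillary electrophoresis, 24 h after dosing transfected HepG2 cells. Gain or loss of signal is fitted bidirectionally against DMSO baseline.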
# [13] = molecular target: Transcription factor E2F1 (Homo sapiens) (UniProt Q01094); assay: ATG_E2F_CIS: Attagene CIS-FACTORIAL HepG2 Assay for human E2F Transcription Factor 1 (AID 2282935); conditions: HepG2 Attagene cis-reporter, E2F reporter RNA transcripts; actives raise or lower the signal
# Sequence of Transcription factor E2F1 (Homo sapiens) (Q01094 whole entry, looked up): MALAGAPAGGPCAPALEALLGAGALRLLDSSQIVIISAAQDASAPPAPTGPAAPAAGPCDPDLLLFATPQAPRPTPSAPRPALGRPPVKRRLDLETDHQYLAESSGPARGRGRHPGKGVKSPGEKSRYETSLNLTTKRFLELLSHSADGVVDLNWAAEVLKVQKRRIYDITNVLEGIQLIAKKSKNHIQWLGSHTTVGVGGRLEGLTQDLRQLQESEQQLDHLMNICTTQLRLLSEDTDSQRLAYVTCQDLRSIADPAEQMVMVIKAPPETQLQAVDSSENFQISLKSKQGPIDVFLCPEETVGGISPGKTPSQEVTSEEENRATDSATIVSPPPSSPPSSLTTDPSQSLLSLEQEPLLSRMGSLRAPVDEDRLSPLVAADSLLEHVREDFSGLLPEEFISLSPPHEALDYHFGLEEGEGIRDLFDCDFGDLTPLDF
# Outline: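 Transient MRTU transfection of HepG2; 24 h compound exposure; RNA → oligo(dT) RT → PCR → FAM label → HpaI cut → CE fluorescence. Gain/loss of signal fit against DMSO.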
# [14] = ATG_GATA_CIS: Attagene CIS-FACTORIAL HepG2 Assay for human GATA Binding Protein (AID 2282944); conditions: HepG2 GATA cis-element reporter, Attagene multiplex mRNA; actives raise or lower the signal
# Outline: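 Read-out: fluorescent reporter mRNA fragments resolved by capillary electrophoresis after RT-PCR. Human liver HepG2 cells carried transiently transfected cis-regulated reporter constructs; chemicals incubated 24 h; gain or loss of signal fitted relative to DMSO.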
# [15] = molecular target: Hypoxia-inducible factor 1-alpha (Homo sapiens) (UniProt Q16665); assay: ATG_HIF1a_CIS: Attagene CIS-FACTORIAL HepG2 Assay for human Hypoxia Inducible Factor 1 (HIF1A) (AID 2282951); conditions: HepG2 Attagene cis-factorial HIF1a reporter transcription; actives raise or lower the signal
# Sequence of Hypoxia-inducible factor 1-alpha (Homo sapiens) (Q16665 whole entry, looked up): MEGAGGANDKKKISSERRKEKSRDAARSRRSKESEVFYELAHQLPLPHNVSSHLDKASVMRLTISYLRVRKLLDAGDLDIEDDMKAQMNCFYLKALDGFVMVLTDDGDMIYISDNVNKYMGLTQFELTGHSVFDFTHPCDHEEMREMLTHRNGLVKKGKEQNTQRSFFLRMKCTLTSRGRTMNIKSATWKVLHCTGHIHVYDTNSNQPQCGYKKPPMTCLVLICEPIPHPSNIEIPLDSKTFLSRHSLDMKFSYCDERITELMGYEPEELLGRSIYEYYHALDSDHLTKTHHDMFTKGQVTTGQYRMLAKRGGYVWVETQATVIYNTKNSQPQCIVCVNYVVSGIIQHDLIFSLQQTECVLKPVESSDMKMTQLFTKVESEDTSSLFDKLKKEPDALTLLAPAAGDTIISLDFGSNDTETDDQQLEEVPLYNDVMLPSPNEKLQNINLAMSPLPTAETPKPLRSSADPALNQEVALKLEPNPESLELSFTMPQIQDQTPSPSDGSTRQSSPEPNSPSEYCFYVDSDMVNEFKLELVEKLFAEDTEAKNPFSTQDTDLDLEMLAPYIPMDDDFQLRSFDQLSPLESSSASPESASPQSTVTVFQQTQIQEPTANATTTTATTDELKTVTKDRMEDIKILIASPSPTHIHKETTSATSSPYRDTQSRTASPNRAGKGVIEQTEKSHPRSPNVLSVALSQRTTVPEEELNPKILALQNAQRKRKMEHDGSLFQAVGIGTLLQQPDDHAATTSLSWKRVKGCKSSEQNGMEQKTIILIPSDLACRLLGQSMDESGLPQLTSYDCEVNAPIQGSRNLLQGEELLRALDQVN
# Outline: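 HepG2 cells transiently transfected with multiple cis-regulated reporter transcription units measure endogenous transcription factor activity. After 24 h exposure, reporter mRNA is quantified by RT-PCR with 6-FAM labelling, HpaI digestion and capillary electrophoresis. Bidirectional fitting against DMSO.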
# [16] = molecular target: Signal transducer and activator of transcription 3 (Homo sapiens) (UniProt P40763); assay: ATG_STAT3_CIS: Attagene CIS-FACTORIAL HepG2 Assay for human Signal Transducer and Activator of Transcription 3 (STAT3) (AID 2282963); conditions: HepG2, Attagene cis-factorial STAT3 reporter transcription; actives raise or lower the signal
# Sequence of Signal transducer and activator of transcription 3 (Homo sapiens) (P40763 whole entry, looked up, the tested form may be a part): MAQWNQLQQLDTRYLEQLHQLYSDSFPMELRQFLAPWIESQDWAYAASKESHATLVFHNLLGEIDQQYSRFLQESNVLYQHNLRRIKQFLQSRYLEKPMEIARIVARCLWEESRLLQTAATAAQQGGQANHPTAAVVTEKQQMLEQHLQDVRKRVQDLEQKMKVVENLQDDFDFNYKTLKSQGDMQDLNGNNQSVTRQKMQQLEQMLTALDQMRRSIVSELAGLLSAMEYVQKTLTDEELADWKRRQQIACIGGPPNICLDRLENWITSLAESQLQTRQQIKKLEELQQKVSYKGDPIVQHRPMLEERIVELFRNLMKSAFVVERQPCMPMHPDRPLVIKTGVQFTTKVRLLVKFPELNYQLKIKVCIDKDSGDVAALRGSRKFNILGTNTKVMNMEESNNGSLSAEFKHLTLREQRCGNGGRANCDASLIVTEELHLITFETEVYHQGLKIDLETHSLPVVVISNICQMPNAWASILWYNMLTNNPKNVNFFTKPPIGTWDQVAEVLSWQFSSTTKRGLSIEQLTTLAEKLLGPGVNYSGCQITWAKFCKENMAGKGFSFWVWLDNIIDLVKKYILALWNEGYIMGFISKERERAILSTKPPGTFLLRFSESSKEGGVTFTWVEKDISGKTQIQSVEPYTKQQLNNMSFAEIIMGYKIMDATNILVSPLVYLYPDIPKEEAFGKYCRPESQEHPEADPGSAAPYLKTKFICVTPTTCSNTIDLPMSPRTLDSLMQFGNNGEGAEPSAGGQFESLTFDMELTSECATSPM
# Outline: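 Readout: fluorescent reporter mRNA fragments resolved by capillary electrophoresis. Setup: HepG2 transfected with MRTUs reporting endogenous transcription-factor activity, dosed 24 h. Gain or loss of signal fitted bidirectionally against DMSO control.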
# [17] = ATG_VDRE_CIS: Attagene CIS-FACTORIAL HepG2 Assay for human Vitamin D Receptor Element (VDRE) (AID 2282968); conditions: HepG2 VDRE cis-reporter transcription, actives raise or lower the signal
# Outline: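 Transient MRTU transfection of HepG2, 24 h compound exposure. Readout: reporter transcripts via RT-PCR and capillary electrophoresis, fluorescence. Bidirectional fit vs DMSO.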
# [18] = molecular target: Transcriptional activator Myb (Homo sapiens) (UniProt P10242); assay: ATG_Myb_CIS: Attagene CIS-FACTORIAL HepG2 Assay for human Myeloblastosis (Myb) Proto-Oncogene Transcription Factor (AID 2282986); conditions: HepG2 Attagene CIS-FACTORIAL Myb reporter transcription; actives raise or lower the signal
# Outline: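 Transiently transfected HepG2 cells carrying a multiplexed cis-promoter reporter set report endogenous Myb activity after 24 h compound exposure. Reporter mRNA is read by RT-PCR with capillary electrophoresis of fluorescent products, fitted bidirectionally against DMSO.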
# [19] = molecular target: Cellular tumor antigen p53 (Homo sapiens) (UniProt P04637); assay: ATG_p53_CIS: Attagene CIS-FACTORIAL HepG2 Assay for human p53 Transcription Factor (AID 2282994); conditions: HepG2 p53 cis-element reporter, Attagene mRNA; actives raise or lower the signal
# Sequence of Cellular tumor antigen p53 (Homo sapiens) (P04637 whole entry, looked up): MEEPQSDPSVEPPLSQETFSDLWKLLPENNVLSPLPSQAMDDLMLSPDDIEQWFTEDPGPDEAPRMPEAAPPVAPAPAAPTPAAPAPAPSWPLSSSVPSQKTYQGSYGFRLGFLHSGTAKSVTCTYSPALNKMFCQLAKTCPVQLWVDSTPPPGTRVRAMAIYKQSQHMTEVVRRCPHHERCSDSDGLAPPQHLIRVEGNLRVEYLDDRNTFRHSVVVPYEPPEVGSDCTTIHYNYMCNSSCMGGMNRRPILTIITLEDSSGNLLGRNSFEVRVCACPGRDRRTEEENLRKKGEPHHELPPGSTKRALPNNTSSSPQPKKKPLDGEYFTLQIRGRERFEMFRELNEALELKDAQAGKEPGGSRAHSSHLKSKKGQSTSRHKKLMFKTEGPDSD
# Outline: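 Read-out: reporter mRNA by RT-PCR plus capillary electrophoresis with fluorescence detection. Human HepG2 liver cells carried transfected multi-reporter cis-element constructs, dosed 24 h. Gain or loss of signal fitted bidirectionally against DMSO control.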
# [20] = molecular target: Cellular tumor antigen p53 (Homo sapiens) (UniProt P04637); assay: TOX21_p53_BLA_p2_ratio: Tox21 HCT-116 p53 Agonism Beta-lactamase Assay, Ratio, Phase 2 (AID 2283592; active = hit-call score of the fitted dose curve at least 0.9, where 1 is the maximum)
# Outline: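 DMSO-normalized, positive-direction endpoint derived from the 460 nm/530 nm FRET ratio in HCT116 p53 beta-lactamase reporter cells exposed 16 h at 37C and loaded with CCF4-AM for 2 h.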
compound,measurement,setting,value
CC(O)(P(=O)(O)O)P(=O)(O)O,outcome,[1],inactive
same,outcome,[2],inactive
same,outcome,[3],inactive
same,outcome,[4],inactive
same,outcome,[5],inactive
same,outcome,[6],inactive
same,outcome,[7],inactive
same,outcome,[8],inactive
same,outcome,[9],inactive
same,outcome,[10],inactive
same,outcome,[11],inactive
same,outcome,[12],inactive
OCCOCCOCCOCCOCCO,outcome,[13],inactive
same,outcome,[14],inactive
same,outcome,[15],inactive
same,outcome,[2],inactive
same,outcome,[3],inactive
same,outcome,[4],inactive
same,outcome,[5],inactive
same,outcome,[16],inactive
same,outcome,[7],inactive
same,outcome,[17],inactive
same,outcome,[9],inactive
same,outcome,[18],inactive
same,outcome,[10],inactive
same,outcome,[11],inactive
same,outcome,[12],inactive
same,outcome,[19],inactive
same,outcome,[20],inactive
CC(C)CC(=O)CC(C)C,outcome,[1],inactive
same,outcome,[13],inactive
same,outcome,[15],inactive
same,outcome,[2],inactive
same,outcome,[3],inactive
same,outcome,[5],inactive
same,outcome,[6],inactive
same,outcome,[16],inactive
same,outcome,[7],inactive
same,outcome,[17],inactive
same,outcome,[9],inactive
same,outcome,[10],inactive
same,outcome,[11],inactive
same,outcome,[12],inactive
same,outcome,[19],inactive
same,outcome,[20],inactive
O=C(O)c1ccccc1C(=O)O,outcome,[13],inactive
same,outcome,[15],inactive
same,outcome,[2],inactive
same,outcome,[3],inactive
same,outcome,[5],inactive
same,outcome,[6],inactive
same,outcome,[16],inactive
same,outcome,[7],inactive
same,outcome,[8],inactive
same,outcome,[9],inactive
same,outcome,[18],inactive
same,outcome,[10],inactive
same,outcome,[12],inactive
same,outcome,[19],inactive
same,outcome,[20],inactive
CCCCCCCCCCCCCCCCCC[N+](C)(C)C,outcome,[13],inactive
same,AC50,[14],38.7 µM (active)
same,outcome,[15],inactive
same,AC50,[2],42.2 µM (active)
same,AC50,[3],43.9 µM (active)
same,outcome,[4],inactive
same,AC50,[5],40.7 µM (active)
same,AC50,[16],44 µM (active)
same,AC50,[17],6.1 µM (active)
same,outcome,[8],inactive
same,outcome,[9],inactive
same,AC50,[18],6.05 µM (active)
same,outcome,[10],inactive
same,AC50,[11],41.5 µM (active)
same,AC50,[12],4.81 µM (active)
same,outcome,[19],inactive
same,AC50,[20],73.2 µM (active)
C1=CCC=C1,outcome,[1],inactive
same,outcome,[14],inactive
same,outcome,[15],inactive
same,outcome,[2],inactive
same,outcome,[5],inactive
same,outcome,[16],inactive
same,outcome,[7],inactive
same,outcome,[17],inactive
same,outcome,[8],inactive
same,outcome,[9],inactive
same,outcome,[10],inactive
same,outcome,[12],inactive
Oc1ccc(Cl)cc1C1CCCC1,outcome,[13],inactive
same,AC50,[14],33.4 µM (active)
same,outcome,[15],inactive
same,AC50,[2],55.6 µM (active)
same,outcome,[3],inactive
same,AC50,[5],37.5 µM (active)
same,AC50,[6],33.4 µM (active)
same,outcome,[9],inactive
same,outcome,[18],inactive
same,AC50,[10],33.4 µM (active)
same,AC50,[11],16.6 µM (active)
same,AC50,[12],12.9 µM (active)
same,AC50,[19],56.7 µM (active)
same,outcome,[20],inactive
